# F508del corr – correctors of CFTR F508del function in bronchial epithelial cells | CFBE cells, YFP halide quenching; stimulated with forskolin plus potentiator P3; % fluorescence drop versus neutral controls | activity (quench increase), % at 7.58 µM | actives 0.36% (n = 350,000) | AID 720511;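 active = mean added fluorescence quench of at least 8% versus neutral control, with both replicates also reaching 8%; inconclusive = only one of the mean or replicate conditions met; inactive = mean below 8% and not both replicates reaching 8%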;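 note: cells transiently co-express mutant CFTR-F508del with the halide-sensitive YFP; corrector assay measuring rescue of mutant channel to the surface after 24 h compound exposure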
# PGC1a acetyl inh – PGC1a acetylation modulation, inhibitor mode | U2OS PGC1a acetylation, AlphaScreen anti-acetyl-lysine; with virally co-expressed GCN5 acetyltransferase | inhibition, % at 15.6 µM | actives 0.17% (n = 350,000) | AID 651687;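 active = every replicate shows inhibition of at least 40%; inconclusive = mean inhibition at least 40% but some replicate below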;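 note: 0% = neutral control wells and 100% = positive control wells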
# EWS-Fli inh – EWS/Fli transcriptional activity inhibition | AID 651661 | A673 NR0B1-luciferase reporter, viability-normalised | inhibition, % at 12.6 µM | actives 0.67% (n = 350,000);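 active = mean inhibition of at least 50% after viability correction, with every replicate also passing that limit; inconclusive = mean reaches 50% but only one of two replicates passes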;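 note: firefly luciferase signal divided by Alamar Blue viability fluorescence both relative to DMSO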
# GSIS activator – primary screen for activators of insulin secretion dependent on glucose, INS-1E cells, GLuc reporter luminescence; INS-1E GLuc reporter insulin secretion, 2-3 h; activation, % at 16.6 µM; actives 0.61% (n = 370,000);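 active = lowest replicate activation of at least 40%, so every replicate reaches that level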;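 note: 0% = median of neutral control wells and 100% = median of IBMX positive control wells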
# HIV Env fusion – blocks HIV Env-driven cell-cell fusion; HeLa-JRFL Env/CEM21 cell fusion, luciferase; inhibition, % at 12.3 µM; actives 1.1% (n = 360,000); AID 651610;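 active = mean replicate inhibition score of at least 50 and every replicate individually at or above 50; inconclusive = only one of the two criteria met; inactive = mean below 50 and not all replicates reaching 50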;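 note: 0% = plate neutral controls and 100% = maraviroc near 300 nM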
# PAX8 reporter – lowers PAX8-driven luciferase in RMG-I cells | RMG-I TPO-luciferase reporter, SteadyGlo, 24 h | inhibition, % at 12.6 µM | actives 1.2% (n = 360,000);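 active = mean replicate inhibition at least 60% with every replicate also reaching 60%; inconclusive = only one of the two criteria is met; inactive = mean below 60% and not all replicates reaching 60%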;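 note: luciferase light reporting Pax8 driven TPO promoter activity; plate controls were median of neutral control wells for no effect and mitoxantrone controls for full effect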
# * marks the source's active call; other numbers are inactive results; u = inconclusive; x = no result given; [ ] = dose if it differs, or a comment. This is a sample that favours compounds with a hit; in the whole collection about 2.7% have one here.
SMILES,F508del corr,PGC1a acetyl inh,EWS-Fli inh,GSIS activator,HIV Env fusion,PAX8 reporter
Cc1ccc(NS(=O)(=O)c2cc(C(=O)NCCSc3ccc(C)cc3)ccc2C)cc1,x,-28,x,x,97*,x
CN1C(=O)c2cc(NC(=O)c3cnccn3)ccc2OC[C@H]2O[C@H](CC(=O)NCC3CC3)CC[C@H]21,1,-2,-5,-1,x,5
C[C@H]1CN([C@@H](C)CO)C(=O)c2cc(N(C)C)ccc2O[C@H]1CN(C)S(=O)(=O)c1ccccc1,3,-7,-1,13,29[16.7 µM],3
C=CCn1c(SCC(=O)c2cccs2)nc2sc(CC)cc2c1=O,x,-23,x,x,88*,x
Cc1[nH]c2ccccc2c(=O)c1C(=O)/C=C/c1ccccc1,-12,22,49,-56,-12,103*
O=C(Cn1ncc(Cl)c(Cl)c1=O)N1CCOCC1,u,-21,48,5,-62,26
C[C@H](O)C#Cc1ccc([C@H]2[C@H]3CN(C(=O)Nc4ccccc4)CCCCN3[C@H]2CO)cc1,-1,8,-3,-6,x,69*
COc1cccc(CN(C(=O)Cc2c[nH]c3ccccc23)C(C(=O)NC2CCCCC2)c2cccs2)c1 (stereo not given),x,0,x,x,91*,34
COCC(=O)N(C)C[C@@H]1Oc2ncc(C#C[C@@H](C)O)cc2C(=O)N([C@@H](C)CO)C[C@H]1C,1,5,0,19,-43[16.7 µM],x
COCC(=O)N1C[C@H](C)[C@@H](OC)CN(C)C(=O)c2cc(NC(=O)Nc3ccccc3)ccc2OC[C@@H]1C,-1,-2,-6,-18,x,x
Cn1cnc([N+](=O)[O-])c1Oc1cccc2ccccc12,x,x,x,6,9,15
N#Cc1sc2nc(-c3ccccc3)cc(-c3ccco3)c2c1N,x,7,x,x,-71,-11
O=C1CCCC2=C1C(c1cccs1)Nc1ccccc1N2 (stereo not given),x,x,x,-1,87*,8
CC(C)(C)c1ccc(OCCC(=O)Nc2ccc(N3CCOCC3)cc2N2CCOCC2)cc1,1,x,-3,-73,69*,3
O=C(Nc1ccccc1)NN(C(=O)CCl)c1ccccc1,-2,13,34,-10,39,99*
C=CCn1c(SCC(=O)Nc2ccc(-c3nc4ccc(C)cc4s3)cc2)nnc1-c1ccccc1,x,9,x,122*,x,x
CCN(C1CCCCC1)S(=O)(=O)c1ccc(S(=O)(=O)NCc2ccncc2)cc1,x,13,x,-24,81*,x
COc1ccc(C(=O)/C=C/C(=O)N(CC(=O)NC2CCCCC2)CC2CCCO2)c(O)c1 (stereo not given),-5,x,56*,78,-207,82*
O=C(NC(=S)Nc1ccc(NC(=O)c2cccs2)cc1)c1cc2ccccc2o1,x,x,x,74*,4,-17
CCCCn1c(C(C)NC(=O)CCC)nc2ccccc21 (stereo not given),0,-11,2,x,-69,11
CC1Oc2ccccc2N(Cc2cccc(F)c2)C1=O (stereo not given),-1,-2,-6,43*,14,-6
Cc1nn(C)c(Cl)c1NC(=O)OCc1ccc(Cl)cc1Cl,x,x,x,x,73*,14
C[C@H](CO)N1C[C@H](C)[C@@H](CN(C)C(=O)Nc2ccccc2)Oc2ccc(NS(=O)(=O)c3ccc(Cl)cc3)cc2CC1=O,0,3,-13,-2,x,1
COc1ccc(NC(=O)Nc2cccc3c2O[C@H](CN(C)C(=O)Nc2ccc(OC)cc2)[C@H](C)CN([C@H](C)CO)C3=O)cc1,-3,6,4,1,-1[16.7 µM],-10
O=C(Nc1cccc(C(F)(F)F)c1)Nc1nnc([C@H]2C[C@H](O)[C@@H](CO)O2)s1,0,-15,-20,3,25,-27
SMILES,F508del corr,PGC1a acetyl inh,EWS-Fli inh,GSIS activator,HIV Env fusion,PAX8 reporter
CN(C)CC(=O)Nc1ccc2c(c1)[C@@H]1C[C@H](CC(=O)NCc3cccnc3)O[C@H](CO)[C@@H]1O2,2,6,0,6,x,x
Cn1cc([N+](=O)[O-])c(C(=O)Nc2cc(Oc3ccccc3)cc([N+](=O)[O-])c2)n1,-4,x,54*,1,-119,x
COc1ccc(-c2ccc(N3C(c4cc(OC)cc(OC)c4)=Cc4ccc(OC)cc4C3CC(C)=O)cc2)cc1 (stereo not given),2,x,0,-6,23,63*
CCCc1nnc2c(N(C)S(=O)(=O)c3ccc(C)cc3)nc3ccccc3n12,x,x,-4,68*,15,16
Cc1cccc2c(C(=O)O)cc(-c3cccnc3)nc12,1,21,2,-5,-2,66*
O=C(CS(=O)(=O)c1cn(CC(=O)N2CCOCC2)c2ccccc12)Nc1ccccc1,-2,x,2,40*,-70,18
COc1cccc(/C=N/NC(=O)c2ccc(N3CCCC3=O)cc2)c1,-6,16,18,-1,-97,96*
C=CC[C@@H](CC(=O)N(CCO)Cc1ccccc1)C(=O)N[C@H](COC(=O)[C@@H](CC=C)Cc1ccc(F)cc1)Cc1ccccc1,2,-6,-1,-29,-10,46
COc1ccc(NC(=O)Nc2ccc3c(c2)CC(=O)N([C@H](C)CO)C[C@@H](C)[C@@H](CN(C)Cc2ccc(Oc4ccccc4)cc2)O3)cc1,-2,1,21,2,27[16.7 µM],103*
Cc1cnc(C)c(Nc2nc(C(N)Cc3ccccc3)cs2)n1 (stereo not given),3,0,15,5,-27,-4
O=C(NCc1ccccc1)c1nc(S(=O)(=O)Cc2ccccc2)ncc1Cl,0,-1,x,42,30,20
CC(=O)Nc1cccc(Oc2ncnc3scc(-c4ccc(C)cc4)c23)c1,x,-3,-7,-12,13,16
O=C(c1ccc2c(c1)OCO2)N1CC[C@@H]2[C@H]1c1cc(-c3ccc(F)cc3)ccc1N[C@@H]2CO,2,13,-1,6,x,-12
COc1ccc2c3c(n(C)c2c1)[C@@H](CO)N(C(C)=O)CC31CN(C(=O)C2CCOCC2)C1,0,x,-1,12,0[16.7 µM],x
CCN(CC)S(=O)(=O)c1ccc(N2CCCC2)c(NC(=O)Cc2cc(OC)c(OC)c(OC)c2)c1,0,x,1,-4,97*,1
Cc1nnc(N2CCCC(C(=O)NCc3cccc(F)c3)C2)c2nn(-c3ccccc3)c(C)c12 (stereo not given),2,-18,x,12,18,65*
COc1ccc(-n2c(=S)[nH]c3cc(C(=O)Nc4ccc(OC)c(OC)c4)ccc3c2=O)cc1,x,-1,x,76*,x,x

# From PubChem BioAssay
